Our source for the Potency values is PubChem BioAssay (NCATS).

Records with an inconclusive call do not appear. Active and inactive are the calls of the source. Unless noted, the call rests on the fitted dose curve; in most records, active means well fitted curve in the direction sought with a large enough effect; inconclusive means small, poorly fitted or top-dose-only effect, or another doubt; inactive means no such curve, though single readings can be large; an effect the other way counts as inactive or inconclusive.

Test [1] deals with Luciferin 4-monooxygenase (Photinus pyralis) (UniProt P08659). Briefly: Biochemical firefly luciferase enzyme assay for NPC (AID 624030).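 Further: purified P. pyralis luciferase at 10 nM with luciferin and ATP substrate; nearly all actives have a fitted effect of over 70% in size.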 Put shortly: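 Purified P. pyralis luciferase at 10 nM in 50 mM Tris Acetate (final), luminescence read within 5 minutes of enzyme addition to compounds. Activity normalised to PTC124 versus DMSO; concentration-response curves classed by r2, magnitude and activity.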

A short description of test [2]: S16 Schwann cell PMP22 intronic element firefly luciferase assay (AID 624032). Further: nearly all actives have a fitted effect of over 30% in size. Put shortly:
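Rat S16 Schwann cells stably carrying firefly luciferase driven by a PMP22 intronic element, in 10% FBS, treated 24 h at 37 C. ONE-Glo luminescence normalized to PTC124 control and DMSO (0%); curves classed by r2, magnitude and activity.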

Test [3] can be described thus: S16 Schwann cell PMP22 intronic element beta-lactamase assay (AID 624044; calls by dose curve; further: nearly all actives have a fitted effect of over 15% in size). An outline of the steps: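 Beta-lactamase reporter under a PMP22 intronic regulatory element in stable S16 rat Schwann cells; 24 h compound exposure. 460 nm blue signal normalized between DMSO (0%) and potassium clavulanate, with 535 nm FRET tracking viability; curves classed by r2 and response.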

A further test has as its system ATS95. The test is described as follows: qHTS profiling for inhibitors of Plasmodium falciparum proliferation (AID 504749). Further: nearly all actives have a fitted effect of over 60% in size. Further: potency means the concentration at half of the fitted maximal effect. Particulars: P. falciparum in erythrocytes, SYBR Green DNA, 72 h; series mostly up to 12.8 µM. An outline of the steps:
(§1)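 SYBR Green fluorescence (ex 485 nm, em 535 nm) reports parasite DNA after 72 h compound exposure of infected red cells at 0.3% parasitemia, 2.5% hematocrit; signal normalized to 0.29 uM artemisinin and vehicle wells.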
Background: qHTS replaces the single test concentration by a dilution series.

The subject of another test is CP201. The test is described as above. Particulars: P. falciparum in erythrocytes, SYBR Green DNA, 72 h; series mostly up to 12.8 µM. An outline of the steps:
as §1

Another test has as its system CP237. The test is described as above. Particulars: P. falciparum in erythrocytes, SYBR Green DNA, 72 h; series mostly up to 12.8 µM. Put shortly: as §1
The next test relates to CP247. Described as above. Particulars: P. falciparum in erythrocytes, SYBR Green DNA, 72 h; series mostly up to 12.8 µM. Put shortly:
as §1

The next test relates to CP260. Described as above. Particulars: P. falciparum in erythrocytes, SYBR Green DNA, 72 h; series mostly up to 12.8 µM. An outline of the steps:
as §1

The next test concerns CP262. Described as above. Particulars: P. falciparum in erythrocytes, SYBR Green DNA, 72 h; series mostly up to 12.8 µM. Put shortly: as §1
A further test deals with CP265. Described as above. To be noted: P. falciparum in erythrocytes, SYBR Green DNA, 72 h; series mostly up to 12.8 µM. Put shortly:
as §1

For another test, the system named is CP269. Described as above. Particulars: P. falciparum in erythrocytes, SYBR Green DNA, 72 h; series mostly up to 12.8 µM. An outline of the steps:
as §1

In another test the test system is CP291. Described as above. To be noted: P. falciparum in erythrocytes, SYBR Green DNA, 72 h; series mostly up to 12.8 µM. Put shortly:
as §1

A further test has as its system CP305. The description is as above. Particulars: P. falciparum in erythrocytes, SYBR Green DNA, 72 h; series mostly up to 12.8 µM. Put shortly:
as §1

A further test concerns CP325. The test is described as above. Particulars: P. falciparum in erythrocytes, SYBR Green DNA, 72 h; series mostly up to 12.8 µM. Put shortly: as §1
The test system of the next test is CP329. Described as above. Particulars: P. falciparum in erythrocytes, SYBR Green DNA, 72 h; series mostly up to 12.8 µM. Put shortly: as §1
The subject of another test is DIV14. Described as above. To be noted: P. falciparum in erythrocytes, SYBR Green DNA, 72 h; series mostly up to 12.8 µM. An outline of the steps:
as §1

For a further test, the system named is DIV30. The test is described as above. To be noted: P. falciparum in erythrocytes, SYBR Green DNA, 72 h; series mostly up to 12.8 µM. An outline of the steps: as §1
For the next test, the system named is ICS. The test is described as above. To be noted: P. falciparum in erythrocytes, SYBR Green DNA, 72 h; series mostly up to 12.8 µM. Put shortly:
as §1

Another test deals with P94_40. The test is described as above. To be noted: P. falciparum in erythrocytes, SYBR Green DNA, 72 h; series mostly up to 12.8 µM. An outline of the steps: as §1
For another test, the system named is TAB165. The description is as above. Particulars: P. falciparum in erythrocytes, SYBR Green DNA, 72 h; series mostly up to 12.8 µM. Put shortly:
as §1

Luciferin 4-monooxygenase (Photinus pyralis), sequence (P08659 whole entry, looked up): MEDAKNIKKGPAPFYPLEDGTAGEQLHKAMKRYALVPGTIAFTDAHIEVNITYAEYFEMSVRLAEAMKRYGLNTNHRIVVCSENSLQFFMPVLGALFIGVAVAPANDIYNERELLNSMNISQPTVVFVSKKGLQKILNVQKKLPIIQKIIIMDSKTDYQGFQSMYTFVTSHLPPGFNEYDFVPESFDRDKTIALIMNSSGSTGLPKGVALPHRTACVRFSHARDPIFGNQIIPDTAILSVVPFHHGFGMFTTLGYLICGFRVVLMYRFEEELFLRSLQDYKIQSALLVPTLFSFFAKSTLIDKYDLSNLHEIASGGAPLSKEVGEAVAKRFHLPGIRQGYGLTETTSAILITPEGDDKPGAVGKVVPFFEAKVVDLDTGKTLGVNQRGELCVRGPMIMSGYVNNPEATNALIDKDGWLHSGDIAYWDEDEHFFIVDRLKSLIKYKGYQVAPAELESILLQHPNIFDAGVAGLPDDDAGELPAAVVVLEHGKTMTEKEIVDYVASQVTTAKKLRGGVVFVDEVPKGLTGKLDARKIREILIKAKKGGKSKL

For `CCOC(=O)O[C@]1(C(=O)COC(=O)CC)CC[C@@H]2[C@@H]3CCC4=CC(=O)C=C[C@@]4(C)[C@H]3[C@H](O)C[C@]21C`, the Potency result (in test [1]; in test [2]; in test [3]; with ATS95; with CP201; in the test with CP237) was “inactive” throughout. The Potency entry in the test on CP247, in the test with CP260, in the test on CP262, in the test with CP265, in the test with CP269 and with CP291 was “inactive” in each case. For the same molecule, the Potency result in the test with CP305, in the test with CP325, with CP329, in the test with DIV14, in the test on DIV30 and in the test on ICS was “inactive” throughout. In addition, the Potency result in the test with P94_40 and in the test with TAB165 was “inactive” throughout.
On to `Clc1ccc(CC[C@H](Cn2ccnc2)Sc2c(Cl)cccc2Cl)cc1`, for which the Potency result in test [1] and in test [3] was “inactive” throughout. Besides, the Potency was 5.73 µM (active) in the test with CP291; 6.42 µM (active) in the test on CP329; 3.22 µM (active) with DIV14; 5.73 µM (active) with DIV30; 1.41 µM (active) with ICS; 1.26 µM (active) in the test with TAB165.
For the molecule `CC(=O)OCC(=O)[C@@]12OC(C)(C)O[C@@H]1C[C@H]1[C@H]3C[C@H](F)C4=CC(=O)C=C[C@@]4(C)[C@]3(F)[C@H](O)C[C@@]12C`, the Potency result (in [1]; in [2]; with ATS95; in the test on CP201; with CP237; in the test on CP247) was “inactive” in each case. Also, the Potency result in the test with CP260, in the test with CP262, in the test with CP265, in the test on CP269, with CP291 and in the test with CP305 was “inactive” throughout. For the same molecule, the Potency result with CP325, in the test on CP329, in the test with DIV14, in the test with DIV30, in the test with ICS and with P94_40 was “inactive” throughout. The Potency result in the test with TAB165 is “inactive”.
With `CC1(C)O[C@@H]2C[C@H]3[C@H]4C[C@H](F)C5=CC(=O)CC[C@]5(C)[C@@H]4[C@H](O)C[C@]3(C)[C@]2(C(=O)CO)O1`, the Potency result (in [1]; in test [2]; in test [3]; in the test with ATS95; with CP201; with CP237) was “inactive” each time. Also, the Potency entry in the test with CP247, in the test with CP260, in the test with CP262, with CP265, in the test on CP269 and with CP291 was “inactive” throughout. For the same molecule, the Potency entry in the test with CP305, with CP325, with CP329, with DIV14, in the test on DIV30 and with ICS was “inactive” throughout. Also, the Potency entry in the test on P94_40 and with TAB165 was “inactive” each time.
With `Cc1onc(-c2ccccc2Cl)c1C(=O)N[C@H]1C(=O)N2[C@H]1SC(C)(C)[C@H]2C(=O)O`, the Potency result (in test [1]; in test [3]; in the test on ATS95; in the test on CP201; with CP237; with CP247) was “inactive” each time. Moreover, the Potency result in the test on CP260, with CP262, with CP265, in the test on CP269, with CP291 and in the test on CP305 was “inactive” each time. Also, the Potency result in the test on CP325, in the test with CP329, in the test on DIV14, in the test on DIV30, in the test with ICS and in the test with P94_40 was “inactive” throughout. Further, the Potency entry with TAB165 was “inactive”.
Regarding `CN[C@H]1[C@@H](O)[C@@H](NC)[C@@H]2O[C@@]3(O)C(=O)C[C@@H](C)O[C@H]3O[C@H]2[C@H]1O`, the Potency result (in test [1]; in test [2]; in [3]; in the test with ATS95; in the test on CP201; with CP237) was “inactive” throughout. For the same molecule, the Potency result in the test with CP247, in the test on CP260, in the test on CP262, in the test on CP265, with CP269 and with CP291 was “inactive” in each case. Moreover, the Potency entry in the test with CP305, in the test on CP325, in the test on CP329, with DIV14, in the test on DIV30 and with ICS was “inactive” throughout. Also, the Potency result in the test on P94_40 and in the test with TAB165 was “inactive” in each case.
With `COc1cc2nc(N3CCN(C(=O)[C@@H]4COc5ccccc5O4)CC3)nc(N)c2cc1OC`, the Potency result (in test [1]; in [2]; in test [3]; in the test on CP201; in the test on CP265; in the test with CP305) was “inactive” throughout. The Potency entry with CP325 was “inactive”. In addition, the Potency in the test on DIV14 is 13.5 µM (active).
Regarding `Cn1nnnc1SCC1=C(C(=O)O)N2C(=O)[C@@H](NC(=O)[C@@H](O)c3ccccc3)[C@@H]2SC1`, the Potency result (in test [1]; in test [2]; in [3]; in the test on ATS95; in the test on CP201; in the test on CP237) was “inactive” in each case. Also, the Potency result in the test with CP247, in the test with CP260, with CP262, in the test on CP265, in the test with CP269 and in the test on CP305 was “inactive” throughout. Moreover, the Potency entry in the test on CP325, with CP329, in the test with DIV14, in the test on DIV30, in the test with ICS and in the test with P94_40 was “inactive” in each case. Also, the Potency entry in the test on TAB165 is “inactive”.
With `CC[C@](C)(CN(C)C)OC(=O)c1ccccc1`, the Potency result (in test [1]; in [2]; in test [3]; with ATS95; in the test on CP201; with CP247) was “inactive” each time. In addition, the Potency entry in the test with CP260, in the test with CP262, with CP265, in the test on CP269, with CP291 and in the test with CP305 was “inactive” each time. In addition, the Potency entry in the test with CP325, with CP329, with DIV30, in the test on ICS, with P94_40 and in the test with TAB165 was “inactive” each time.
Regarding `OCCN1CCN(CCC=C2c3ccccc3Sc3ccc(Cl)cc32)CC1`, the Potency result (in test [1]; in test [2]; in [3]; in the test on CP305) was “inactive” in each case. Further, the Potency in the test with ICS was 4.47 µM (active).
Regarding `CN1CCN([C@@H](c2ccccc2)c2ccc(Cl)cc2)CC1`, the Potency result (in test [1]; in [2]; in [3]; in the test on CP237; in the test with CP247; with CP260) was “inactive” each time. Also, the Potency entry with CP262, with CP269, with CP305, in the test on CP325 and with CP329 was “inactive” throughout. Besides, the Potency was 2.28 µM (active) with DIV14 and 3.16 µM (active) in the test on ICS.
Take `CNC[C@H](O)c1ccc(OC(=O)C(C)(C)C)c(OC(=O)C(C)(C)C)c1`: the Potency result (in test [1]; in [3]; in the test on ATS95; with CP201; in the test with CP237; in the test with CP247) was “inactive” throughout. Also, the Potency result in the test on CP260, with CP262, with CP265, in the test on CP291, in the test on CP305 and in the test with CP325 was “inactive” throughout. Besides, the Potency entry in the test on CP329, with DIV14, with DIV30, in the test on P94_40 and in the test on TAB165 was “inactive” each time.
Consider `CN1CCCN=C1/C=C\c1cccs1`, for which, in test [1], the Potency result was “inactive”.
Consider `CCN1CCC[C@@H](OC(=O)C(c2ccccc2)c2ccccc2)C1`, for which the Potency result (in [1]; in test [3]; with ATS95; with CP201; in the test on CP247; with CP260) was “inactive” each time. The Potency entry with CP262, in the test on CP269, in the test on CP305 and with CP329 was “inactive” in each case. For the same molecule, in the test with CP237, the Potency is 1.78 µM (active).
For the molecule `CCCCC[C@H](O)/C=C\[C@H]1[C@H](C/C=C\CCCC(=O)O)[C@@H](O)C[C@H]1O` (tested in a mixture with another compound), the Potency result (in [1]; in test [2]; in test [3]; in the test with ATS95; in the test on CP201; in the test with CP237) was “inactive” throughout. The Potency result in the test with CP247, in the test with CP260, in the test with CP262, in the test on CP265, in the test with CP269 and in the test on CP291 was “inactive” in each case. For the same molecule, the Potency result with CP305, in the test on CP325, with CP329, with DIV14, with DIV30 and in the test with ICS was “inactive” in each case. The Potency entry in the test with P94_40 and in the test on TAB165 was “inactive” each time.
